This note sets out measurements from PubChem BioAssay (Tox21).

Records with an inconclusive call do not appear. Where a call stands in place of a potency, no number is given. Values without a mark were called inactive. Calls of active or inactive are those of the source. Calls follow the shape of the full dose curve.

A short description of this test: qHTS assay for small molecules that induce genotoxicity in human embryonic kidney cells expressing luciferase-tagged ATAD5 - cell viability (AID 651634). Also: nearly all actives have a fitted effect of over 25% in size. The following applies: HEK293T ATAD5-luc cells viability, CellTiter-Fluor, 15.5 h; series mostly up to 83.3 µM. The source says: National Center for Advancing Translational Sciences [NCATS]
NIH Chemical Genomics Center [NCGC]
U.S. Environmental Protection Agency [EPA]
National Institutes of Environmental Health Sciences [NIEHS]
National Toxicology Program [NTP]
U.S. Food and Drug Administration [FDA]
Enhanced Level of Genome Instability Gene 1 (ELG1; human ATAD5) protein levels increase in response to various types of DNA damage. Using a luciferase reporter-gene tagged with ElG1, a cell-based assay [developed by Kyungjae Myung, NHGRI, NIH] was used to measure the induction of ATAD5 in human embryonic kidney cells (HEK293T). So, increase in luciferase activity can be used to identify the compounds that cause genetic stress. In addition to genotoxicity, these cells were also used to test for cytotoxicity by measuring the protease activity within live cells.
Tox21 Assay Protocol Summary:
For cytotoxicity screening, 2,000 cells in 5 uL/well were dispensed into white, solid-bottom 1536-well plates using a Multidrop Combi (Thermo Scientific) dispenser. Following transfer of 23 nL compound or DMSO vehicle by a pin tool, the plates were incubated 15.5 hr at 37C and 5% CO2. 1 ul CellTiter-Fluor reagent (Promega, Madison, WI) was then added to each plate and following 30 min incubation at 37C, fluorescence intensity was quantified on a ViewLux CCD-based plate reader.
(qHTS replaces the single test concentration by a dilution series.)
With `Cc1cccnc1`, the Potency result was “inactive”. The same measure, in the same setting: the entry for `CC(c1cc2ccccc2s1)N(O)C(N)=O` (stereo not given) is “inactive”; for `CN(C)CCC(c1ccccc1)c1ccccn1` (stereo not given) it is “inactive”. The same measure, in the same setting: for `FC(F)(F)c1ccc(Cl)c(Cl)c1` the value was “inactive”; for `O=C(O)CC(C(=O)O)C(CC(=O)O)C(=O)O` (stereo not given), “inactive”; for `C/C=C1/CC2C=CC1C2` (stereo not given), “inactive”.

Take `COS(C)(=O)=O`: the Potency entry is “inactive”. On to `c1c[nH]cn1`, for which the Potency entry is “inactive”. Same read-out and setting: for `O=S(=O)(O)c1ccc2ccccc2c1` the value was “inactive”. Still for that read-out and setting: for `O=C(OCCOCCOC(=O)c1ccccc1)c1ccccc1` the value was “inactive”; for `Cc1ccc2oc(=O)ccc2c1`, “inactive”. The same measure, in the same setting: the entry for `O=c1[nH]c(=O)n([C@H]2CCCO2)cc1F` is “inactive”.

As to `CCCCCC(N)=O`, the Potency result was “inactive”. On the same count and under the same terms, for `O=C(O)c1ccc2c(c1)C(=O)OC2=O` the value was “inactive”; for `O=C(O)c1ccc(C(=O)O)cc1`, “inactive”. As for `COc1ccc(NC(C)=O)cc1N`, the Potency result was “inactive”. On the same count and under the same terms, the entry for `O=P(OC(CCl)CCl)(OC(CCl)CCl)OC(CCl)CCl` is “inactive”; for `Cc1ccc(S(N)(=O)=O)cc1` it is “inactive”; for `C#CCN(C)Cc1ccccc1` it is “inactive”. Still for that read-out and setting: the entry for `CCCCCCCC(=O)OC` is “inactive”; for `O=C1CCC(N2C(=O)c3ccccc3C2=O)C(=O)N1` (stereo not given) it is “inactive”; for `OCCOCCOCCO` it is “inactive”. Still for that read-out and setting: the entry for `CCOC(=O)NNc1nncc2ccccc12` is “inactive”; for `O=S1(=O)CC=CC1` it is “inactive”. On to `CCN(CC)CCCC(C)Nc1ccnc2cc(Cl)ccc12` (stereo not given), for which the activity, negative = cytotoxicity was -6.84% [at 8.08 µM]. Consider `O=C(O)CCCCCCCCCCC(=O)O`, for which the Potency entry was “inactive”. Same read-out and setting: for `CC(C)(N)CO` the value was “inactive”; for `OC[C@H]1O[C@@](CO)(O[C@H]2O[C@H](CO)[C@@H](O)[C@H](O)[C@H]2O)[C@@H](O)[C@@H]1O`, “inactive”. The same measure, in the same setting: for `CC(=O)OCC(=O)[C@@]12N=C(C)O[C@@H]1C[C@H]1[C@@H]3CCC4=CC(=O)C=C[C@]4(C)[C@H]3[C@@H](O)C[C@@]12C` the value was “inactive”; for `O=C=NCCCCCCN=C=O`, “inactive”.

Take `CCCCCCCCCCCCS`: the Potency entry was “inactive”.

Turning to `CC1CCC(C(C)C)C(O)C1` (stereo not given), the Potency entry is “inactive”. Still for that read-out and setting: the entry for `CC1=CCC2CC1C2(C)C` (stereo not given) is “inactive”; for `CN(C)CCC(c1ccc(Cl)cc1)c1ccccn1` (stereo not given) it is “inactive”.

Take `CC(C)CC(=O)CC(C)C`: the Potency entry is “inactive”. For `O=C(Oc1ccccc1)c1ccccc1`, the Potency entry is “inactive”. On the same count and under the same terms, the entry for `C[Si](O[Si](C)(C)C)O[Si](C)(C)C` is “inactive”. Same read-out and setting: the entry for `CSCCC=O` is “inactive”; for `COc1ccc(Nc2ccccc2)c(C)c1` it is “inactive”. Still for that read-out and setting: the entry for `CCCCC(CC)CO` (stereo not given) is “inactive”.
